# High-throughput results deposited in PubChem BioAssay by National Center for Advancing Translational Sciences (NCATS).
# DT40 TDP1 no CPT: qHTS for Inhibitors of human tyrosyl-DNA phosphodiesterase 1 (TDP1): qHTS in cells in absence of CPT; Potency, µM (highest dose often 46.2 µM), for inactives: at the top dose activity change, negative = growth inhibition, actives largely listed as inhibitors; DT40 Tdp1-/- hTDP1 cells, no CPT, ATP luminescence, 48 h; 420,000 compounds, 15% hits; note: nearly all actives have a fitted effect of over 55% in size
#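 Compound effects on proliferation are scored in DT40 Tdp1-/-;hTDP1 cells in the absence of CPT. ATP levels (CellTiter-Glo luminescence) are recorded after a ≥48 hr, 37 °C incubation.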
# HT1080 IDH1KD tx: toxicity to HT-1080 IDH1 knockdown cells (counter line) | AID 686971 | Potency, µM (highest dose often 46.1 µM), for inactives: at the top dose activity, negative = toxicity, usual class: cytotoxic | HT-1080 IDH1 knockdown viability, ATP luminescence, 48 h | 360,000 compounds, 2% hits;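 note: 0% = DMSO wells and -100% = cell-free medium wells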
#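 Viability of IDH1-knockdown HT-1080 fibrosarcoma cells was assessed by CellTiter-Glo after 48 h at 37 °C with titrated compound; concentration-effect curves were classified by fit quality and response size.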
# KB-3-1 tox: kills parental KB-3-1 adenocarcinoma cells. KB-3-1 viability, CellTiter-Glo ATP luminescence, 72 h. Potency, µM (titrated, usually from 46.1 µM), hits mostly cytotoxic. 400,000 compounds, 1.4% hits; note: nearly all actives have a fitted effect of over 60% in size
#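 Cells are dispensed, compounds pinned in, plates held at 37 °C for 72 h, then CellTiter-Glo is added and luminescence read after 10 minutes. Cell line: parental KB-3-1 in phenol-red-free DMEM, 10% FBS.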
# HT1080-NT tox: kills 2HG-producing HT-1080-NT fibrosarcoma cells; Potency, µM (top dose mostly 46.1 µM), inactives show top-dose activity, negative = less viability, actives largely listed as cytotoxic; 360,000 compounds, 1.6% hits; HT-1080-NT fibrosarcoma viability, CellTiter-Glo ATP luminescence, 48 h; AID 686970;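 note: NT is the 2HG producing partner of a matched IDH1 knockdown line; 0% = DMSO-treated cells and -100% = media-only wells without cells; nearly all actives have a fitted effect of over 55% in size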
#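 Compounds were tested in concentration-response format on HT-1080-NT cells for 48 hours at 37 degrees C. Cell viability came from CellTiter-Glo luminescence; curves were classified by r2, response magnitude and activity.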
# KB-V1 cytotox: KB-V1 MDR subline cytotoxicity. KB-V1 MDR cells viability, CellTiter-Glo, 72 h. Potency, µM (top dose mostly 46.1 µM), usual class: cytotoxic. 400,000 compounds, 3.4% hits. AID 1347076; note: nearly all actives have a fitted effect of over 60% in size
#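 Cytotoxicity via CellTiter-Glo luminescence after 72 h compound exposure at 37 degrees C. Cells: drug-selected KB-V1 line, DMEM phenol-red free plus 10% FBS. Compounds tested at multiple concentrations; normalized data fitted to concentration-effect curves.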
# DT40 TDP1 CPT: DT40-hTDP1 cell growth loss with CPT; chicken DT40 Tdp1-/-;hTDP1 cells + 20 nM CPT, ATP luminescence, 48 h; 420,000 compounds, 12% hits; Potency, µM (doses to about 46.2 µM), without a hit: at the top dose activity change, negative = growth inhibition, hits mostly inhibitors; note: nearly all actives have a fitted effect of over 55% in size
#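 Chicken DT40 Tdp1-/- cells complemented with human TDP1, 400 cells/well, exposed to compounds plus 20 nM camptothecin for at least 48 h at 37 C; viability read as ATP content by CellTiter-Glo luminescence.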
# Numbers without * were called inactive; i = inactive; u = inconclusive; x = not tested or not shown; ! = not active in a repeat. Shown are actives, neighbours in structure and some others; about 19% of the full set was active somewhere. Calls come from the whole dose curve; as a rule, active = well fitted curve in the direction sought with a large enough effect; inconclusive = small, poorly fitted or top-dose-only effect, or another doubt; inactive = no such curve, though single readings can be large; an effect the other way counts as inactive or inconclusive. Unless noted, % is set by controls: 0 for no effect and ±100 for the full control effect; potency is the fitted concentration of half-maximal effect.
SMILES,DT40 TDP1 no CPT,HT1080 IDH1KD tx,KB-3-1 tox,HT1080-NT tox,KB-V1 cytotox,DT40 TDP1 CPT
Cc1ccc(NC(=O)c2cnccn2)cc1C,6%,-12%,i,-3%,i,7%
CSc1ncccc1C(=O)OCC(=O)Nc1ccc(C)c(S(=O)(=O)N2CCOCC2)c1,13µM*,0%,i,-10%,i,u
O=C(CN(Cc1ccc(F)cc1)S(=O)(=O)c1ccccc1)N1CCCCC1,16µM*,0%,i,0%,u,u
COc1ccc(CC(NC(C)=O)C(=O)NC2CCN(C(=O)c3ccccc3F)CC2)cc1 (stereo not drawn),-7%,21%,i,9%,i,-1%
O=c1[nH]c(C2CCCN(S(=O)(=O)c3ccccc3F)C2)nc2c1nnn2Cc1ccccc1Cl (stereo not drawn),u,u,i,u,i,u
COc1cc(/C(C#N)=C/c2ccccc2)c([N+](=O)[O-])cc1OC,u,-4%,i,-16%,u,-25%
CCn1ncc(CN2CCC(n3nccc3NC(=O)c3ccccc3Cl)CC2)c1C,-15%,-4%,i,-4%,i,2%
CCN(CC)C(=O)c1cccc(-c2csc(C(O)c3ccc(F)cc3)n2)c1 (stereo not drawn),u,0%,i,-30%,u,15µM*
CC(C)(C)N1CSC(=S)N(Cc2ccccc2)C1,4.6µM*,2%,i,19%,u,5.2µM*
O=C1CSC(=S)N1/N=C/c1cccnc1,u,5%,i,12%,i,15µM*
CCN(CC)CCOC(=O)c1ccc(N/C=C(/C#N)c2nc(-c3cccc(OC)c3)cs2)cc1,-25%,15%,i,-2%,i,5%
CCOc1ccccc1Nc1ncnc2ccc(Br)cc12,u,-12%,i,-10%,i,u
CCOCCCNC(=O)C(c1ccc(OC)cc1)N(Cc1ccc2c(c1)OCO2)C(=O)c1ccccc1O (stereo not drawn),u,-7%,i,-17%,i,u
COc1cc(Nc2ccn3nc(-c4ccccc4Cl)cc3n2)cc(OC)c1OC,21µM*,-21%,u,23µM*,i,u
CC(C)CN(CC(C)C)c1nc(-c2ccc(Cl)cc2)nc2ccccc12,x,x,i,x,i,x
COc1cc(OC)c(N(C)S(=O)(=O)c2cccc(C(=O)OCC(=O)N(C)Cc3ccccc3)c2)cc1Cl,23µM*,1%,i,-8%,i,16µM*
CCNc1ncc2nc(-c3ccccc3)c(=O)n(C)c2n1,1%,x,x,x,x,-1%
Cc1ccc(CCNC(=O)CN(c2ccc(C(C)C)cc2)S(=O)(=O)c2c(C)nn(C)c2C)cc1,23µM*,x,i,x,i,u
COc1ccc(-c2n[nH]c(=S)n2/N=C/C=C/c2ccccc2OC)cc1,u,-4%,10µM*,-9%,18µM*,u
O=C1CCCc2[nH]c(=O)c(C(=O)NCc3ccccc3)cc21,-19%,x,i,x,i,-19%
CCN(CC)S(=O)(=O)c1ccc2c(c1)nc(CCC(=O)Nc1ccc(N3CCOCC3)cc1)n2C,-30%,-25%,i,-1%,i,6%
CCCCCCn1c(=O)n2n(c1=O)C[C@]1(OC(=O)NC3CC3)CN(S(=O)(=O)c3ccc(C)cc3)C[C@]1(O)C2,12µM*,-9%,i,-13%,i,u
COC(=O)c1ccccc1N/C=C1\CCc2c(c(C)nn2-c2ccccn2)C1=O,u,0%,i,-2%,i,16µM*
CC1=CC(C)(C)N2C(=O)C3(N=C(N)NC(Nc4ccccc4)=N3)c3cc(C)cc1c32 (stereo not drawn),18µM*,u,u,u,u,u
O=C1C=CC(=O)N1c1ccccn1,u,22%,i,6%,i,u
SMILES,DT40 TDP1 no CPT,HT1080 IDH1KD tx,KB-3-1 tox,HT1080-NT tox,KB-V1 cytotox,DT40 TDP1 CPT
CNC(=O)c1nnsc1S(=O)c1ccc(Cl)cc1 (stereo not drawn),0.65µM*,23µM*,u,15µM*,i,0.41µM*
COc1ccccc1CNC(=O)CSc1ccc(C(=O)Nc2ccccc2OC)cc1[N+](=O)[O-],9.2µM*,8%,i,11%,i,9.2µM*
O=C(CN1CCCCCCC1)Nc1ccc(Cl)cc1Cl,u,-9%,i,-5%,i,-6%
CCOC(=O)c1ccc(S(=O)(=O)NNC(=O)COc2ccccc2C)cc1,7%,-25%,i,-29%,i,u
CCC(=O)N1CCN(c2ccc(Cl)cc2NC(=O)c2ccc3c(c2)OCCO3)CC1,u,-10%,i,-1%,5.2µM*,16µM*
O=C(CCCSc1nnc(Nc2ccccc2F)s1)N1CCOCC1,u,-3%,i,-6%,i,-5%
O=C(CC1c2ccccc2C=C(c2ccsc2)N1c1ccc(-c2cccnc2)cc1)C1CC1 (stereo not drawn),18µM*,-8%,u,-2%,u,u
CCOc1cc(/C=N/NC(=O)c2nn(C)cc2Br)ccc1OCc1ccccc1,10µM*,10%,i,-1%,16µM*,15µM*
CCOCCOC(=O)c1ccc(NC(=O)c2cc3ccccc3o2)cc1,-28%,-2%,i,-11%,i,-16%
Cc1nc2c(-c3ccccc3)c(C)nn2c(C)c1CCC(=O)Nc1ccccc1F,u,x,i,x,u,18µM*
Cc1cc2oc(C(=O)Nc3sc4c(c3C(=O)NCc3ccccc3)CCCC4)cc(=O)c2cc1C,1%,x,i,x,i,3%
COc1ccc([C@H]2CC(=O)C=C(c3ccc(OC(F)(F)F)cc3)C2)cc1,u,4%,i,0%,u,u
COc1ccccc1-c1cc(C(=O)N/N=C/c2cccs2)c2ccccc2n1,u,u,u,-28%,i,u
